# The supplement of paper PMC6992640
# ± gives the standard deviation of the averaged measurements.
# How the values were obtained:
# HCI01 = cells of a triple-negative basal-like breast cancer xenograft; assay: cell viability of combination (% of vehicle); higher = less cytotoxic; settings: 1 µM; 72 h; partner dose: 10 nM
# Description: (§1)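 PDX cells were treated for 72 h with each drug at 1 µM plus carfilzomib (10 nM; 100 nM for WHIM2). Luciferase viability is expressed as percent of vehicle.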
# UCD52 [1] = cells of a triple-negative basal-like breast cancer xenograft; assay: as above; settings: 1 µM; 72 h; partner dose: 10 nM
# Description: as §1
# HCI11 = cells of an ER-positive luminal breast cancer xenograft; assay: cell viability (% of vehicle); higher = less cytotoxic; settings: 10 µM; 72 h
# HCI09 = cells of a triple-negative luminal androgen receptor type breast cancer xenograft; assay: as above; settings: 10 µM; 72 h
# HCI16 = cells of a triple-negative basal-like breast cancer xenograft; assay: as above; settings: 10 µM; 72 h
# UCD52 [2] = assay: as above; settings: 10 µM; 72 h
# WHIM30 = cells of a triple-negative basal-like breast cancer xenograft; assay: as above; settings: 10 µM; 72 h
# HCI13 = cells of an ER-positive luminal breast cancer xenograft; assay: as above; settings: 10 µM; 72 h
# WHIM2 = cells of a triple-negative basal-like breast cancer xenograft; assay: as above; settings: 10 µM; 72 h
# HCI03 = cells of an ER-positive luminal breast cancer xenograft; assay: as above; settings: 10 µM; 72 h
compound,measurement,setting,value
C=CC(=O)N1CCC(Oc2cc3c(Nc4ccc(Cl)c(Cl)c4F)ncnc3cc2OC)CC1 [Poziotinib] + CC(C)C[C@H](NC(=O)[C@H](CCc1ccccc1)NC(=O)CN1CCOCC1)C(=O)N[C@@H](Cc1ccccc1)C(=O)N[C@@H](CC(C)C)C(=O)[C@@]1(C)CO1 [Carfilzomib],cell viability of combination,HCI01,52.8
same,cell viability of combination,UCD52 [1],28.9
COc1cccc(-c2ccc(NC(=O)C3=C(C(=O)O)CCC3)c(F)c2)c1 [Vidofludimus],cell viability,HCI11,99.5
COc1ccc(C[C@H](N)C(=O)N[C@@H]2[C@H](O)[C@H](n3cnc4c(N(C)C)ncnc43)O[C@@H]2CO)cc1.Cl.Cl [Puromycin dihydrochloride] + CC(C)C[C@H](NC(=O)[C@H](CCc1ccccc1)NC(=O)CN1CCOCC1)C(=O)N[C@@H](Cc1ccccc1)C(=O)N[C@@H](CC(C)C)C(=O)[C@@]1(C)CO1 [Carfilzomib],cell viability of combination,HCI01,76.4
same,cell viability of combination,UCD52 [1],13.8
C=C(c1ccc(C(=O)O)cc1)c1cc2c(cc1C)C(C)(C)CCC2(C)C [Bexarotene] + CC(C)C[C@H](NC(=O)[C@H](CCc1ccccc1)NC(=O)CN1CCOCC1)C(=O)N[C@@H](Cc1ccccc1)C(=O)N[C@@H](CC(C)C)C(=O)[C@@]1(C)CO1 [Carfilzomib],cell viability of combination,HCI01,71.8
same,cell viability of combination,UCD52 [1],79.6
CC(=O)Oc1ccccc1C(=O)Nc1ncc([N+](=O)[O-])s1 [Nitazoxanide],cell viability,HCI09,161 ± 140
same,cell viability,HCI11,168
same,cell viability,HCI16,128
same,cell viability,UCD52 [2],154 ± 8.6
Cl.OC(CNCC(O)C1CCc2cc(F)ccc2O1)C1CCc2cc(F)ccc2O1 (configuration not stated) [Nebivolol] + CC(C)C[C@H](NC(=O)[C@H](CCc1ccccc1)NC(=O)CN1CCOCC1)C(=O)N[C@@H](Cc1ccccc1)C(=O)N[C@@H](CC(C)C)C(=O)[C@@]1(C)CO1 [Carfilzomib],cell viability of combination,HCI01,72.5
same,cell viability of combination,UCD52 [1],64.3
O=C(Nc1nc2cccc(-c3ccc(CN4CCS(=O)(=O)CC4)cc3)n2n1)C1CC1,cell viability,HCI09,186 ± 51
same,cell viability,WHIM30,147 ± 9.8
CO[C@@]12[C@H](COC(N)=O)C3=C(C(=O)C(C)=C(N)C3=O)N1C[C@@H]1N[C@@H]12 [Mitomycin C] + CC(C)C[C@H](NC(=O)[C@H](CCc1ccccc1)NC(=O)CN1CCOCC1)C(=O)N[C@@H](Cc1ccccc1)C(=O)N[C@@H](CC(C)C)C(=O)[C@@]1(C)CO1 [Carfilzomib],cell viability of combination,HCI01,51.1
same,cell viability of combination,UCD52 [1],64
CC(NCc1ccc(OCc2cccc(F)c2)cc1)C(N)=O.CS(=O)(=O)O (configuration not stated) [Safinamide Mesylate],cell viability,HCI11,161
same,cell viability,HCI13,191 ± 36
same,cell viability,UCD52 [2],190 ± 11
same,cell viability,WHIM2,184 ± 45
CNC(=O)c1ccccc1Sc1ccc2c(C=Cc3ccccn3)n[nH]c2c1,cell viability,HCI11,158
same,cell viability,HCI16,150
same,cell viability,UCD52 [2],191 ± 4.7
c1cn2cc(-c3ccc4cn[nH]c4c3)nc(Nc3ccc(N4CCOCC4)cc3)c2n1,cell viability,HCI11,125
same,cell viability,HCI16,86.2
CCCCc1nc2cc(C=CC(=O)NO)ccc2n1CCN(CC)CC [Pracinostat (SB939)],cell viability,HCI09,56.2 ± 49
same,cell viability,HCI11,6.31
same,cell viability,HCI13,88.1 ± 21
same,cell viability,WHIM2,64.9 ± 4.9
CC(=Cc1ccccc1)C=C1SC(=S)N(CC(=O)O)C1=O [Epalrestat],cell viability,HCI03,112
same,cell viability,HCI11,96.4
same,cell viability,HCI13,170 ± 10
same,cell viability,HCI16,102
same,cell viability,UCD52 [2],102 ± 11
same,cell viability,WHIM30,134 ± 29
Cl.Cl.Fc1ccc(C(c2ccc(F)cc2)N2CCN(CC=Cc3ccccc3)CC2)cc1 [Flunarizine 2HCl] + CC(C)C[C@H](NC(=O)[C@H](CCc1ccccc1)NC(=O)CN1CCOCC1)C(=O)N[C@@H](Cc1ccccc1)C(=O)N[C@@H](CC(C)C)C(=O)[C@@]1(C)CO1 [Carfilzomib],cell viability of combination,HCI01,103
same,cell viability of combination,UCD52 [1],61.1
CC(C)CC(NC(=O)CNC(=O)c1cc(Cl)ccc1Cl)B(O)O (configuration not stated) + CC(C)C[C@H](NC(=O)[C@H](CCc1ccccc1)NC(=O)CN1CCOCC1)C(=O)N[C@@H](Cc1ccccc1)C(=O)N[C@@H](CC(C)C)C(=O)[C@@]1(C)CO1 [Carfilzomib],cell viability of combination,HCI01,43.7
same,cell viability of combination,UCD52 [1],19.8
CC(O)=C(C#N)C(=O)Nc1ccc(C(F)(F)F)cc1 [Teriflunomide],cell viability,HCI11,162
same,cell viability,HCI13,196 ± 48
same,cell viability,HCI16,200
"O=C(CCCCCCC(=O)Nc1ccccc1)NO [Vorinostat (SAHA, MK0683)]",cell viability,HCI09,46.1 ± 37
same,cell viability,HCI11,21.7
same,cell viability,HCI13,61 ± 23
same,cell viability,WHIM2,47.5 ± 4.1
CN(C)c1ccc(C(=C2C=CC(=[N+](C)C)C=C2)c2ccc(N(C)C)cc2)cc1.[Cl-] [Crystal Violet] + CC(C)C[C@H](NC(=O)[C@H](CCc1ccccc1)NC(=O)CN1CCOCC1)C(=O)N[C@@H](Cc1ccccc1)C(=O)N[C@@H](CC(C)C)C(=O)[C@@]1(C)CO1 [Carfilzomib],cell viability of combination,HCI01,68
same,cell viability of combination,UCD52 [1],32.3
COc1ccc(C=CC(=O)Nc2ccccc2C(=O)O)cc1OC [Tranilast],cell viability,HCI11,87.9
same,cell viability,HCI16,108
same,cell viability,UCD52 [2],116 ± 8.9
Clc1ccc(C(Cn2ccnc2)OCc2ccsc2Cl)c(Cl)c1 (configuration not stated) [Tioconazole] + CC(C)C[C@H](NC(=O)[C@H](CCc1ccccc1)NC(=O)CN1CCOCC1)C(=O)N[C@@H](Cc1ccccc1)C(=O)N[C@@H](CC(C)C)C(=O)[C@@]1(C)CO1 [Carfilzomib],cell viability of combination,HCI01,88.4
same,cell viability of combination,UCD52 [1],62.5
Cl.Fc1ccc(C2CCNCC2COc2ccc3c(c2)OCO3)cc1 (configuration not stated) [Paroxetine HCl] + CC(C)C[C@H](NC(=O)[C@H](CCc1ccccc1)NC(=O)CN1CCOCC1)C(=O)N[C@@H](Cc1ccccc1)C(=O)N[C@@H](CC(C)C)C(=O)[C@@]1(C)CO1 [Carfilzomib],cell viability of combination,HCI01,90.8
same,cell viability of combination,UCD52 [1],54.7
CC1=CC(=O)c2ccccc2C1=O [Menadione] + CC(C)C[C@H](NC(=O)[C@H](CCc1ccccc1)NC(=O)CN1CCOCC1)C(=O)N[C@@H](Cc1ccccc1)C(=O)N[C@@H](CC(C)C)C(=O)[C@@]1(C)CO1 [Carfilzomib],cell viability of combination,HCI01,78.2
same,cell viability of combination,UCD52 [1],62
Cl.OC(c1cc(C(F)(F)F)nc2c(C(F)(F)F)cccc12)C1CCCCN1 (configuration not stated) [Mefloquine hydrochloride] + CC(C)C[C@H](NC(=O)[C@H](CCc1ccccc1)NC(=O)CN1CCOCC1)C(=O)N[C@@H](Cc1ccccc1)C(=O)N[C@@H](CC(C)C)C(=O)[C@@]1(C)CO1 [Carfilzomib],cell viability of combination,HCI01,82.9
same,cell viability of combination,UCD52 [1],51.6
CC(C)(C)c1ccc(C(O)CCCN2CCC(C(O)(c3ccccc3)c3ccccc3)CC2)cc1 (configuration not stated) [Terfenadine] + CC(C)C[C@H](NC(=O)[C@H](CCc1ccccc1)NC(=O)CN1CCOCC1)C(=O)N[C@@H](Cc1ccccc1)C(=O)N[C@@H](CC(C)C)C(=O)[C@@]1(C)CO1 [Carfilzomib],cell viability of combination,HCI01,77.1
same,cell viability of combination,UCD52 [1],64.9
CCOc1nc2cccc(C(=O)OC(C)OC(=O)OC3CCCCC3)c2n1Cc1ccc(-c2ccccc2-c2nn[nH]n2)cc1 (configuration not stated) [Candesartan Cilexetil] + CC(C)C[C@H](NC(=O)[C@H](CCc1ccccc1)NC(=O)CN1CCOCC1)C(=O)N[C@@H](Cc1ccccc1)C(=O)N[C@@H](CC(C)C)C(=O)[C@@]1(C)CO1 [Carfilzomib],cell viability of combination,HCI01,77.5
same,cell viability of combination,UCD52 [1],61.4
C1=C\COCc2cc(ccc2OCCN2CCCC2)Nc2nccc(n2)-c2cccc(c2)COC/1 [Pacritinib] + CC(C)C[C@H](NC(=O)[C@H](CCc1ccccc1)NC(=O)CN1CCOCC1)C(=O)N[C@@H](Cc1ccccc1)C(=O)N[C@@H](CC(C)C)C(=O)[C@@]1(C)CO1 [Carfilzomib],cell viability of combination,HCI01,58.2
same,cell viability of combination,UCD52 [1],57.9
COc1ccc2cc1Oc1ccc(cc1)CC1c3c(cc4c(c3Oc3cc5c(cc3OC)CCN(C)C5C2)OCO4)CCN1C (configuration not stated) [Cepharanthine] + CC(C)C[C@H](NC(=O)[C@H](CCc1ccccc1)NC(=O)CN1CCOCC1)C(=O)N[C@@H](Cc1ccccc1)C(=O)N[C@@H](CC(C)C)C(=O)[C@@]1(C)CO1 [Carfilzomib],cell viability of combination,HCI01,76.2
same,cell viability of combination,UCD52 [1],45.8
Nc1c(CC(=O)[O-])cccc1C(=O)c1ccccc1.O.[Na+] [Amfenac Sodium Monohydrate] + CC(C)C[C@H](NC(=O)[C@H](CCc1ccccc1)NC(=O)CN1CCOCC1)C(=O)N[C@@H](Cc1ccccc1)C(=O)N[C@@H](CC(C)C)C(=O)[C@@]1(C)CO1 [Carfilzomib],cell viability of combination,HCI01,76.5
same,cell viability of combination,UCD52 [1],66.3
CN(C(=O)CN(CCO)CC(=O)N(C)C(C)(C)Cc1ccccc1)C(C)(C)Cc1ccccc1 [Oxethazaine] + CC(C)C[C@H](NC(=O)[C@H](CCc1ccccc1)NC(=O)CN1CCOCC1)C(=O)N[C@@H](Cc1ccccc1)C(=O)N[C@@H](CC(C)C)C(=O)[C@@]1(C)CO1 [Carfilzomib],cell viability of combination,HCI01,70.7
same,cell viability of combination,UCD52 [1],66.5
